Laboratory results reported in PubChem BioAssay (EPA / NIEHS).
Results filed as inconclusive are left out. The source made the active and inactive calls. How the source made its calls, unless noted: active means hit-call score of the fitted dose curve at least 0.9, where 1 is the maximum; inconclusive means response in the unintended direction; inactive means score below 0.9.

What was measured:
[1] = ATG_Oct_MLP_CIS: Attagene CIS-FACTORIAL HepG2 Assay for human Octamer-Binding Transcription Factor (Oct) (AID 2282993; active means hit-call score of the fitted dose curve at least 0.9, where 1 is the maximum; inactive means score below 0.9); conditions: HepG2 Attagene cis-factorial Oct reporter, mRNA; actives raise or lower the signal
Summary of the method: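 HepG2 cells transiently transfected with cis-promoter-driven multiplexed reporter transcription units, dosed for 24 h. Reporter mRNA quantified by RT-PCR, fluorescent labelling, HpaI digestion and capillary electrophoresis; bidirectional fits versus DMSO baseline.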

[2] = biological target: Cellular tumor antigen p53 (Homo sapiens) (UniProt P04637); assay: ATG_p53_CIS: Attagene CIS-FACTORIAL HepG2 Assay for human p53 Transcription Factor (AID 2282994; active means hit-call score of the fitted dose curve at least 0.9, where 1 is the maximum; inactive means score below 0.9); conditions: HepG2 p53 cis-element reporter, Attagene mRNA; actives raise or lower the signal
Summary of the method: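 Multiplexed reporter mRNA assay in human HepG2 liver cells; cis-regulated units report endogenous factor activity. Values come from bidirectional curve fitting against DMSO negative control after 24 h treatment.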

[3] = biological target: human Peroxisome Proliferator-activated Receptor alpha (PPARa), PPARA (gene 5465) (UniProt Q07869); assay: ATG_PPARa_TRANS: Attagene TRANS-FACTORIAL HepG2 Assay for human Peroxisome Proliferator-activated Receptor alpha (PPARa) (AID 2283001);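 on AC50: potency for gain of reporter signal over DMSO so agonist or activator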
Summary of the method: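 Measures transcriptional activity of an exogenous chimeric PPARa-Gal4 protein in transiently transfected HepG2 cells after 24 h dosing. Reporter mRNA quantified via RT-PCR and capillary electrophoresis; DMSO served as negative control.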

[4] = biological target: human Peroxisome Proliferator-activated Receptor delta (PPARd), PPARD (gene 5467) (UniProt Q03181); assay: ATG_PPARd_TRANS: Attagene TRANS-FACTORIAL HepG2 Assay for human Peroxisome Proliferator-activated Receptor delta (PPARd) (AID 2283002)
Summary of the method: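 HepG2 cells transiently transfected with GAL4-UAS multiplexed reporter units driven by exogenous chimeric NR-GAL4 proteins; 24 h compound exposure. Reporter mRNA measured by RT-PCR, 6-FAM primer extension, HpaI digestion and capillary electrophoresis; gain of signal fitted relative to DMSO.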

[5] = biological target: Peroxisome proliferator-activated receptor gamma (Homo sapiens) (UniProt P37231); assay: ATG_PPARg_TRANS: Attagene TRANS-FACTORIAL HepG2 Assay for human Peroxisome Proliferator-activated Receptor-gamma (PPARg) (AID 2283007)
Summary of the method: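 A TRANS-format multiplexed reporter assay measures activity of an exogenous chimeric NR-Gal4 protein in HepG2 cells. After 24 h of chemical exposure, reporter transcripts are amplified, fluorescently labelled and sized by capillary electrophoresis, with gain of signal scored against DMSO.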

[6] = biological target: Nuclear receptor subfamily 1 group I member 2 (Homo sapiens) (UniProt O75469); assay: ATG_PXR_TRANS: Attagene TRANS-FACTORIAL HepG2 Assay for human Pregnane X Receptor (PXR) (AID 2283008)
Summary of the method: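 Measures mRNA induction of a GAL4-UAS-driven reporter in human HepG2 cells transiently expressing PXR fused to Gal4, following 24 h treatment. DMSO served as negative control and baseline.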

[7] = biological target: human RAR-related Orphan Receptor beta (RORb), RORB (gene 6096) (UniProt Q92753); assay: ATG_RORb_TRANS: Attagene TRANS-FACTORIAL HepG2 Assay for human RAR-related Orphan Receptor beta (RORb) (AID 2283010)
Summary of the method: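 HepG2 cells were transiently transfected with multiplexed GAL4-UAS reporter units expressing chimeric nuclear receptor–GAL4 proteins, then dosed for 24 h. Reporter mRNA was quantified by RT-PCR with fluorescent labelling and capillary electrophoresis; gain of signal was fitted relative to DMSO.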

[8] = biological target: Retinoic acid receptor RXR-alpha (Homo sapiens) (UniProt P19793); assay: ATG_RXRa_TRANS: Attagene TRANS-FACTORIAL HepG2 Assay for human Retinoid X Receptor alpha (RXRa) (AID 2283012)
Summary of the method: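 HepG2 cells transiently transfected with multiplexed GAL4-UAS reporter units and chimeric NR-GAL4 fusions, dosed 24 h. Reporter mRNA measured by RT-PCR, FAM labelling, HpaI digestion and capillary electrophoresis; gain-of-signal fitted relative to DMSO baseline.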

[9] = biological target: human Retinoic Acid Receptor beta (RARb), RARB (gene 5915) (UniProt P10826); assay: ATG_RARb_TRANS: Attagene TRANS-FACTORIAL HepG2 Assay for human Retinoic Acid Receptor beta (AID 2283004)
Summary of the method: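 HepG2, transient MRTU transfection, NR–Gal4 chimera, 24 h treatment; RT-PCR plus CE fluorescence detection of reporter mRNA; gain of signal vs DMSO.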

[10] = biological target: human RAR-related Orphan Receptor gamma (RORg), RORC (gene 6097) (UniProt P51449); assay: ATG_RORg_TRANS: Attagene TRANS-FACTORIAL HepG2 Assay for human RAR-related Orphan Receptor gamma (RORg) (AID 2283011)
Summary of the method: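 Activity is scored as increase in GAL4-UAS reporter mRNA over DMSO, detected by fluorescent RT-PCR and capillary electrophoresis in HepG2 cells transiently expressing a RORg-Gal4 chimera, 24 h after dosing.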

[11] = biological target: human Thyroid Receptor alpha (THRa1), THRA (gene 7067) (UniProt P10827); assay: ATG_THRa1_TRANS: Attagene TRANS-FACTORIAL HepG2 Assay for human Thyroid Receptor alpha (THRa1) (AID 2283014)
Summary of the method: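 First, HepG2 cells receive multiple GAL4-UAS reporter units and the chimeric receptor. They are then dosed for 24 h, after which RNA is reverse-transcribed, amplified, labelled, HpaI-cut and sized by capillary electrophoresis; gain relative to DMSO is scored.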

[12] = biological target: Retinoic acid receptor alpha (Homo sapiens) (UniProt P10276); assay: ATG_RARa_TRANS: Attagene TRANS-FACTORIAL HepG2 Assay for human Retinoic Acid Receptor alpha (RARa) (AID 2283005)
Summary of the method: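 HepG2 transiently transfected with multiplex GAL4-UAS reporter units including a human RARa–GAL4 chimera; 24 h compound exposure. Reporter mRNA quantified by RT-PCR, 6-FAM labeling and capillary electrophoresis; gain of signal versus DMSO.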

[13] = biological target: human Retinoic Acid Receptor gamma (RARg), RARG (gene 5916) (UniProt P13631); assay: ATG_RARg_TRANS: Attagene TRANS-FACTORIAL HepG2 Assay for human Retinoic Acid Receptor gamma (RARg) (AID 2283009)
Summary of the method: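 HepG2 cells transiently transfected with multiplexed reporter units expressing chimeric RARg-GAL4 and GAL4-UAS-driven reporters; 24 h compound exposure. Reporter mRNA quantified by RT-PCR with fluorescent labelling and capillary electrophoresis; gain-of-signal fitted relative to DMSO baseline.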

[14] = BSK_3C_TissueFactor: BioMAP Diversity Plus: 3C Assay for Tissue Factor Biomarker Activity (AID 2282997; active means hit-call score of the fitted dose curve at least 0.9, where 1 is the maximum; inactive means score below 0.9); conditions: BioMAP 3C HUVEC, tissue factor biomarker readout; actives raise or lower the signal
Summary of the method: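 Values derive from bidirectional curve fitting against DMSO of Tissue Factor ELISA signals, taken 24 h after dosing primary human umbilical vein endothelial cells.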

[15] = BSK_3C_uPAR: BioMAP Diversity Plus: 3C Assay for Urokinase-type plasminogen activator receptor (uPAR) Biomarker Activity (AID 2282998; active means hit-call score of the fitted dose curve at least 0.9, where 1 is the maximum; inactive means score below 0.9); conditions: BioMAP 3C HUVEC, uPAR biomarker ELISA; actives raise or lower the signal
Summary of the method: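 Human umbilical vein endothelial primary cells were exposed to test chemical for 24 h. Cell-surface uPAR was then quantified by ELISA, and responses were fitted bidirectionally against DMSO as negative control and baseline.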

[16] = BSK_3C_VCAM1: BioMAP Diversity Plus: 3C Assay for Vascular cell adhesion molecule 1 (VCAM1) Biomarker Activity (AID 2282999; active means hit-call score of the fitted dose curve at least 0.9, where 1 is the maximum; inactive means score below 0.9); conditions: BioMAP 3C HUVEC, VCAM1 ELISA, cytokine-stimulated; actives raise or lower the signal
Summary of the method: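 Human umbilical vein endothelial cells (3C system), biomarker read by ELISA 24 h after dosing; bidirectional fit against DMSO baseline. Cytotoxicity tracked by SRB total-protein staining in parallel cultures at biomarker time.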

[17] = BSK_4H_Eotaxin3: BioMAP Diversity Plus: 4H Assay for Eotaxin 3 Biomarker Activity (AID 2283000; active means hit-call score of the fitted dose curve at least 0.9, where 1 is the maximum; inactive means score below 0.9); conditions: primary human endothelial cells (HUVEC); actives raise or lower the signal
Summary of the method: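 Endothelial primary cells (human umbilical vein) exposed to compound for 24 h. ELISA detection of Eotaxin-3.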

[18] = read-out: Intercellular Adhesion Molecule 1 (ICAM1), ICAM1 (gene 3383); assay: BSK_3C_ICAM1: BioMAP Diversity Plus: 3C Assay for Intercellular Adhesion Molecule 1 (ICAM1) Biomarker Activity (AID 2283003; active means hit-call score of the fitted dose curve at least 0.9, where 1 is the maximum; inactive means score below 0.9); conditions: primary human endothelial cells (HUVEC); actives raise or lower the signal
Summary of the method: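 Primary human umbilical vein endothelial cells in the BioMAP 3C system were exposed to chemicals for 24 h, then ICAM-1 was quantified by ELISA. Activity was fitted bidirectionally against the DMSO negative control baseline.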

[19] = BSK_3C_Proliferation: Cell Proliferation Assessment in the BioMAP Diversity Plus: 3C Assay (AID 2283006; active means hit-call score of the fitted dose curve at least 0.9, where 1 is the maximum; inactive means score below 0.9;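 on AC50: potency may reflect either rise or fall in cell number versus DMSO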); conditions: primary human endothelial cells (HUVEC)
Summary of the method: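 Human umbilical vein endothelial cells were grown sub-confluent and exposed to chemical for 48 h, then fixed with 10% TCA and stained with 0.1% sulforhodamine B; absorbance at 560 nm gave relative cell number, fitted bidirectionally against DMSO baseline.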

[20] = biological target: human Retinoid X Receptor beta (RXRb), RXRB (gene 6257) (UniProt P28702); assay: ATG_RXRb_TRANS: Attagene TRANS-FACTORIAL HepG2 Assay for human Retinoid X Receptor beta (RXRb) (AID 2283013)
Summary of the method: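 HepG2 cells transiently transfected with multiplexed reporter units driven by GAL4-UAS and exogenous chimeric NR-Gal4 proteins; treated 24 h. Reporter mRNA measured by RT-PCR, 6-FAM labelling and capillary electrophoresis; gain-of-signal fitted versus DMSO baseline.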

Measured: AC50

human Peroxisome Proliferator-activated Receptor alpha (PPARa), PPARA (gene 5465), sequence (Q07869 whole entry, looked up, the tested form may be a part): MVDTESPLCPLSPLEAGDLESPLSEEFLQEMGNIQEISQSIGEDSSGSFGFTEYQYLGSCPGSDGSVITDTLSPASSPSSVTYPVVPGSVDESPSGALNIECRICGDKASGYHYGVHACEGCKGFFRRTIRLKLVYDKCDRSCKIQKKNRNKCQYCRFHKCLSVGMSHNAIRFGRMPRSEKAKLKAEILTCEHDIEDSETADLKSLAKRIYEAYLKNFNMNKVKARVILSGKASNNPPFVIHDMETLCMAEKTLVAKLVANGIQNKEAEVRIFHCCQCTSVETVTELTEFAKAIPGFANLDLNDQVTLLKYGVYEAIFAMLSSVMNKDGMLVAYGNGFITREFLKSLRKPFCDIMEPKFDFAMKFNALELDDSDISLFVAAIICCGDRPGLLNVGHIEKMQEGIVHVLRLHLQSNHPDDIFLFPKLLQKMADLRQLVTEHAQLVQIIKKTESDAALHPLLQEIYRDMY
human RAR-related Orphan Receptor beta (RORb), RORB (gene 6096), sequence (Q92753 whole entry, looked up, the tested form may be a part): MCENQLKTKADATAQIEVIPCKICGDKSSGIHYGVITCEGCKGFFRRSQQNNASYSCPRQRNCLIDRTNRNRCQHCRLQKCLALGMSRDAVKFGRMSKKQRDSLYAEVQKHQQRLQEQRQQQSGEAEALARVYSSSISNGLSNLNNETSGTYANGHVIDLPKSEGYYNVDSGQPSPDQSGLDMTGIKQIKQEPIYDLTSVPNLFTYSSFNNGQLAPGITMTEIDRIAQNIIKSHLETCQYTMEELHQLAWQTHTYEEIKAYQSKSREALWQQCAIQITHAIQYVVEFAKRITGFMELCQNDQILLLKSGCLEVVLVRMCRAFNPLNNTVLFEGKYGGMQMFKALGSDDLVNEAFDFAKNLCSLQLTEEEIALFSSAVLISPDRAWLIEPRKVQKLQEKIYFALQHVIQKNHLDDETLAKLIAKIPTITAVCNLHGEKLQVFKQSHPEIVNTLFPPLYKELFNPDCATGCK
Nuclear receptor subfamily 1 group I member 2 (Homo sapiens), sequence (O75469 whole entry, looked up, the tested form may be a part): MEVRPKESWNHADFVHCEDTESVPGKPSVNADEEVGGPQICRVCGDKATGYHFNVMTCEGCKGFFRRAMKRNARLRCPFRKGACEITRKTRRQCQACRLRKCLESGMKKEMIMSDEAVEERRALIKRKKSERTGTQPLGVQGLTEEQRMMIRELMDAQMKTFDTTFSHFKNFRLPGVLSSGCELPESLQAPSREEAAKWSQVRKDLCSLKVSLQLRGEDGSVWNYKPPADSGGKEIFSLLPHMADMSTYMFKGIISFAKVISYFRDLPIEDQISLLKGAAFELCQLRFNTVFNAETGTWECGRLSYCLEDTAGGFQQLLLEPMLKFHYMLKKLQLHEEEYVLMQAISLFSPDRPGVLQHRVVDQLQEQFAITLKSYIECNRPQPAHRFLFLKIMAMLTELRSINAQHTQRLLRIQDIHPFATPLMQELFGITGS
Peroxisome proliferator-activated receptor gamma (Homo sapiens), sequence (P37231 whole entry, looked up, the tested form may be a part): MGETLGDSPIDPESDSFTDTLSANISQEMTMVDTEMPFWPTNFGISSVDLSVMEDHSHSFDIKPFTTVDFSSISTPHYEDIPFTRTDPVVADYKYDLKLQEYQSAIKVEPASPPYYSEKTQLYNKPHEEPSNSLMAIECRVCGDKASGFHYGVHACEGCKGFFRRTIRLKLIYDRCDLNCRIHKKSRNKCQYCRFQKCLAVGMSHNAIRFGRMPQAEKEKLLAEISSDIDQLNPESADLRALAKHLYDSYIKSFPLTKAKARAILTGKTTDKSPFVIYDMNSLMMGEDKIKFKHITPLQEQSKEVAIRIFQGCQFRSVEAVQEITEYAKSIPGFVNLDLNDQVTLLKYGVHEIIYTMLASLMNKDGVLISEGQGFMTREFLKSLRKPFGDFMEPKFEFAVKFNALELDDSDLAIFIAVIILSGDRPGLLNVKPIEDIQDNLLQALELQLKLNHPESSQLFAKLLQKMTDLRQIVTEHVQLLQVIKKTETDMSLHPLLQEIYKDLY
Retinoic acid receptor RXR-alpha (Homo sapiens), sequence (P19793 whole entry, looked up, the tested form may be a part): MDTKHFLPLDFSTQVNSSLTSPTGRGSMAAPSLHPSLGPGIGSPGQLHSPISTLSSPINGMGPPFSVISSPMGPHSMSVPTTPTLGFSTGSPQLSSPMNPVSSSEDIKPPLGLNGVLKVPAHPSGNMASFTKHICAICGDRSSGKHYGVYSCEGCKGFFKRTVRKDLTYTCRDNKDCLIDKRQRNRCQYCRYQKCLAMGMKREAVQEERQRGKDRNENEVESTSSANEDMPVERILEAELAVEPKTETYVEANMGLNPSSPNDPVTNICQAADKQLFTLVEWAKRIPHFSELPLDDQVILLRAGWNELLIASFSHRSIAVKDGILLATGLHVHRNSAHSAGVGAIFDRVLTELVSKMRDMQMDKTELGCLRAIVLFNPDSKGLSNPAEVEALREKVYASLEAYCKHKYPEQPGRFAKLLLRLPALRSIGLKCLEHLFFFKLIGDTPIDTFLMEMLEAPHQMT
Cellular tumor antigen p53 (Homo sapiens), sequence (P04637 whole entry, looked up): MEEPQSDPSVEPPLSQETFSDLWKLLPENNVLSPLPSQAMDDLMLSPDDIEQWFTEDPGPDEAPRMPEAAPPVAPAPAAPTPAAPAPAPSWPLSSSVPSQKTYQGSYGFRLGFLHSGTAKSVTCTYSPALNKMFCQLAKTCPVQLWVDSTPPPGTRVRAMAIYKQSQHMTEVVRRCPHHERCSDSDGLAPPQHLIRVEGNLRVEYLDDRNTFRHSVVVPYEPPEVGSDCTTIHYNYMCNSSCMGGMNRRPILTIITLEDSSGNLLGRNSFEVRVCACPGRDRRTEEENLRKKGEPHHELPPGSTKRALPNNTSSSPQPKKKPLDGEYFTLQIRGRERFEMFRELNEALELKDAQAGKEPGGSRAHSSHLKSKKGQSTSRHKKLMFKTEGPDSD
human Peroxisome Proliferator-activated Receptor delta (PPARd), PPARD (gene 5467), sequence (Q03181 whole entry, looked up, the tested form may be a part): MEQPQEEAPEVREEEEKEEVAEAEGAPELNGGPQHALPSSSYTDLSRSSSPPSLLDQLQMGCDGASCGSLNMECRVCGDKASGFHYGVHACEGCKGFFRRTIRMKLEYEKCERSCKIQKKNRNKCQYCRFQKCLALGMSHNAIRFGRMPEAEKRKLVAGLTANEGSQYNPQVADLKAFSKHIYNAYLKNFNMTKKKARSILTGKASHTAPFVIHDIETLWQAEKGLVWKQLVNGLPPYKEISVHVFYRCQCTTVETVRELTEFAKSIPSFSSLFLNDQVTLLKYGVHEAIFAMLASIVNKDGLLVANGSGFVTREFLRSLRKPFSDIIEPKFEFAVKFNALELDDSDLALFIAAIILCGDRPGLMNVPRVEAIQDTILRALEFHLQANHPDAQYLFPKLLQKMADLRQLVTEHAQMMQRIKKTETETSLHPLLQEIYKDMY
human Thyroid Receptor alpha (THRa1), THRA (gene 7067), sequence (P10827 whole entry, looked up, the tested form may be a part): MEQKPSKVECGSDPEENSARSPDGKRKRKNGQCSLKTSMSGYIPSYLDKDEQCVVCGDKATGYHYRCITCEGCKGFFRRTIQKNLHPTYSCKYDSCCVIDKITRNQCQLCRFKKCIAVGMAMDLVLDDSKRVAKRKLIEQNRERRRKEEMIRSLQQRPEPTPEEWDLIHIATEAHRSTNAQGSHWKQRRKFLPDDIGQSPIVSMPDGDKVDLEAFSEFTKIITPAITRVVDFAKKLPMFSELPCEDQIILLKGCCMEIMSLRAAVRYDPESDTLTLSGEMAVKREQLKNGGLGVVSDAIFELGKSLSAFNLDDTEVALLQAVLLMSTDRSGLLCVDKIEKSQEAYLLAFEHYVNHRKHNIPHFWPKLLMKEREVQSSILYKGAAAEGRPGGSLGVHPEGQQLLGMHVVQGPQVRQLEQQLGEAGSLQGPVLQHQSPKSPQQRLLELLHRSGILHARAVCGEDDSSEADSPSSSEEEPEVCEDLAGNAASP
human RAR-related Orphan Receptor gamma (RORg), RORC (gene 6097), sequence (P51449 whole entry, looked up, the tested form may be a part): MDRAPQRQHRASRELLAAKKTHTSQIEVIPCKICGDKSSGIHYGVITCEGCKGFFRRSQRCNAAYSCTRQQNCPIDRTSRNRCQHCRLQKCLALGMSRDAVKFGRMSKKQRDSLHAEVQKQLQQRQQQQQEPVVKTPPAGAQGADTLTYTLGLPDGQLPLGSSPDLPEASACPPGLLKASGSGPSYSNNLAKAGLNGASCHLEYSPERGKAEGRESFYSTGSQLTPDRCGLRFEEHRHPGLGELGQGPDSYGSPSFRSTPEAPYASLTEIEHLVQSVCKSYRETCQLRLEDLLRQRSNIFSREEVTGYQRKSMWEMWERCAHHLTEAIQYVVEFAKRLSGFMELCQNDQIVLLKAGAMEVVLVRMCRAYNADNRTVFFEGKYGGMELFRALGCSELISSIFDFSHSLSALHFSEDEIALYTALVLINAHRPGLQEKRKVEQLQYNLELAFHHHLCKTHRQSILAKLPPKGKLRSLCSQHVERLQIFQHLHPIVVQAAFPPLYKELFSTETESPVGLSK
Retinoic acid receptor alpha (Homo sapiens), sequence (P10276 whole entry, looked up, the tested form may be a part): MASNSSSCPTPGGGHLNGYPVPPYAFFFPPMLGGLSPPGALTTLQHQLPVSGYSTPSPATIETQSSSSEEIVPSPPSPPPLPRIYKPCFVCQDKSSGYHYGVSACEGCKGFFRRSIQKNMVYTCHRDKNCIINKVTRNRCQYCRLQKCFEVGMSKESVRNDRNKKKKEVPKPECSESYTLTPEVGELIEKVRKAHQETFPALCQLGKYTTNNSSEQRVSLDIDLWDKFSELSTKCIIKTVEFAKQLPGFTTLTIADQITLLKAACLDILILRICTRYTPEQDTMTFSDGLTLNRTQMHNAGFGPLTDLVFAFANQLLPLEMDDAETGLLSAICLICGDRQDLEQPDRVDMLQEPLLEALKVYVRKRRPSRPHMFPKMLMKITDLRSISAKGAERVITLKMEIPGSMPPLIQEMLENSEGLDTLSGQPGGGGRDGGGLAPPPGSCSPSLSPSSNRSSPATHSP

CCOC(=O)OC1=C(c2cc(C)ccc2C)C(=O)NC12CCC(OC)CC2 (stereo unspecified)
inactive: [1] | [2] | [3] | [4] | [5] | [6] | [7] | [8]

O=S(=O)(F)C(F)(F)C(F)(F)C(F)(F)C(F)(F)F
inactive: [1] | [2] | [3] | [4] | [5] | [6] | [8]

COCCl
inactive: [1] | [2] | [3] | [4] | [9] | [5] | [6] | [10] | [8] | [11]

C=CCCl
inactive: [1] | [2] | [3] | [4] | [12] | [5] | [6] | [13] | [10]

O=C(CCl)Nc1ccccc1
inactive: [3] | [4] | [6]
active: [1] 8.75 µM | [2] 7.86 µM | [5] 2.7 µM

O=C(O)c1cc(I)cc(I)c1I
active: [3] 17.3 µM | [5] 11.9 µM
inactive: [1] | [2] | [4] | [9] | [6] | [8]

CCOC(=O)C(SP(=S)(OC)OC)c1ccccc1 (stereo unspecified)
active: [15] 20 µM | [16] 25.8 µM | [17] 29.1 µM | [19] 14.9 µM | [5] 70.8 µM | [6] 3.52 µM | [20] 32.2 µM
inactive: [1] | [2] | [14] | [18]

N#CCC#N
inactive: [1] | [2] | [3] | [4] | [12] | [5] | [6] | [11]
active: [8] 43.1 µM | [20] 10.3 µM

O=C(CCl)NCO
not listed: [3] | [5] | [8] | [9] | [10] | [11] | [12] | [20]
inactive: all other assays above

C=CCN=C=S
inactive: [1] | [2] | [3] | [4] | [5] | [6] | [7] | [11]

Nc1cccnc1
inactive: [1] | [2] | [3] | [4] | [5] | [6] | [8] | [11]

CC(=O)CN(CC(C)=O)N=O
inactive: [1] | [2] | [3] | [4] | [5] | [6] | [7] | [8] | [11]
